According to PubChem BioAssay AID651820 (National Center for Advancing Translational Sciences (NCATS), 2012):
Screen size: about 340,000 compounds; about 12,000 (3.5%) were called active. Another 18% or so got no clear call; they are omitted. What follows is part of a selection rich in actives, with near analogues and random picks from the rest. A call without a number means that no potency is given here. Unmarked numbers belong to inactive results. Calls come from the whole dose curve; as a rule, active = well fitted inhibition curve with a large enough effect; inconclusive = small, poorly fitted or top-dose-only effect, or another doubt; inactive = no such curve, though single readings can be large or run the other way.

test: qHTS Assay for Inhibitors of Hepatitis C Virus (HCV); conditions: Huh7.5.1 HCVcc-Cre infection, luciferase reporter, 44 h; series mostly up to 41.8 µM
Procedure, shortened: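 Antiviral activity was scored by luciferase reporter output from cells infected with HCVcc-Cre (~0.5 moi) in presence of compound, 44 h infection period, cells seeded 1,000/well 4 h prior.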
Potency is the fitted concentration of half-maximal effect.

Structure (SMILES) | Potency | activity change, negative = inhibition
Nc1nc(-c2ccccc2)cc(-c2ccccc2)n1 | 10 µM (active) | 
CN(Cc1cccs1)C(=O)CN1C(=O)c2ccccc2S1(=O)=O | inactive | 
O=C(Nc1ccc(N2C(=O)c3cccc4cccc(c34)C2=O)cc1)c1ccc(N2CCCCC2)c([N+](=O)[O-])c1 | inactive | 
COc1ccccc1N(C)S(=O)(=O)c1ccc(C(=O)N2CCC(C(N)=O)CC2)cc1 | inactive | 
COc1cc2c3c(c1)/C(=C1/SC(=S)NC1=O)C(=O)N3C(C)(C)C=C2C | 25.1 µM (active) | 
CCc1ccc(-n2c(SCc3cc(=O)n4cc(Br)ccc4n3)nc3[nH]ncc3c2=O)cc1 | 10 µM (active) | 
CC(C)N(Cc1ccccc1)C(=S)Nc1ccc(OC(F)F)cc1 | inactive | 
COc1ccc(CCC(=O)c2ccc(OC)cc2)cc1 | inactive | 
O=C(CN1C(=O)NC2(CCOc3ccccc32)C1=O)Nc1cccc([N+](=O)[O-])c1 (stereo not given) | inactive | 
CN(C(=O)COC(=O)c1cc(-c2ccco2)nc2ccccc12)C1CCS(=O)(=O)C1 (stereo not given) | inactive | 
CCCc1nc2ccccc2c(C(=O)OCC(=O)c2ccc3c(c2)NC(=O)CO3)c1CC | inactive | 
Cc1cc2c(cc1C)NC1(C[C@H]3CCC(=O)N4CC[C@@H](C1)[C@@H]34)C(=NC(C)(C)CC(C)(C)C)N2 (stereo not given in full) | inactive | 
COc1ccc(S(=O)(=O)N2CCCCCC2)cc1C(=O)N(C)Cc1cccc(OC)c1OC | inactive | 
OCCNc1nc(Nc2ccc(Cl)c(Cl)c2)nc2ccccc12 | 10 µM (active) | 
C/C=C/c1ccc(OCCOc2ccc(C=O)cc2OC)c(OC)c1 | inactive | 
CC1(c2ccccc2)NC(=O)N(CC(=O)Nc2cc(Cl)ccc2N2CCOCC2)C1=O (stereo not given) | inactive | 
NS(=O)(=O)c1cccc(NC(=O)CSc2nc3ccccc3n2-c2ccccc2)c1 | inactive | 
CCN(CC(=O)Nc1ccc(NC(C)=O)cc1)C(=O)CSC(=S)N1CCCC1 | inactive | 
CN1C(=O)[C@H]2[C@@H](/C=C/c3ccccc3)N3C(=O)CN(Cc4ccc(-c5ccccc5)cc4)C(=O)[C@@]3(C)[C@H]2C1=O | inactive | 
CCOc1cc(N2CCOCC2)c(OCC)cc1NC(=O)c1ccc(C)s1 | 25.1 µM (active) | 
CCCCCCOC(=O)NCC(O)c1ccccc1 (stereo not given) | inactive | 
CS(=O)(=O)N(CC(=O)N1CCc2ccccc2C1)c1ccc(Br)cc1 | inactive | 
CCCNc1ncnc2sc(C)c(C)c12 | 8.91 µM (active) | 
COc1ccc(C(=O)OCC(=O)N2CC(=O)Nc3ccccc32)cc1Br | inactive | 
CC(=O)Nc1ccc(S(=O)(=O)Nc2nc(-c3ccc(C(C)(C)C)cc3)cs2)cc1 | inactive | 
O=C1CC2(CCCC2)C(=O)N1CN1CCN(S(=O)(=O)c2ccc(F)cc2F)CC1 | inactive | 
Cc1ccc(C(c2nnnn2C(C)(C)C)N2CCc3ccccc3C2)cc1 (stereo not given) | inactive | 

Structure (SMILES) | Potency | activity change, negative = inhibition
COc1ccccc1C(=O)NCC(=O)NCCSc1ccc(Br)cc1 | inactive | 
O=C(CN1CCc2cc3c(cc2C1)OCCCO3)Nc1ccccc1 | 11.2 µM (active) | 
CSc1ncnc2sc(C)c(C)c12 | inactive | 
COc1ccc(S(=O)(=O)Nc2ccc(S(=O)(=O)N3CCCCC3)cc2)cc1OC | inactive | 
O=C(c1ccccc1)N1CCN(c2ccc([N+](=O)[O-])c(NCc3ccco3)c2)CC1 | 8.91 µM (active) | 
Oc1ccc(-c2nnc(Nc3ccccc3)c3ccccc23)cc1 | inactive | 
COc1ccc(CCNc2nc(C)cc(C)n2)cc1OC | inactive | 
Cc1cc(N/N=C/c2ccccc2F)c2ccccc2n1 | inactive | 
CCOC(=O)c1ccccc1NC(=O)c1c(N)n(C)c(=O)[nH]c1=O | inactive | 
CC1CCCN(C(=O)c2cc(-c3ccco3)nc3ccccc23)C1 (stereo not given) | inactive | 
COc1ccccc1CC(=O)Nc1ccc(S(=O)(=O)N2CCCC2)cc1 | inactive | 
CC(NC(=O)c1ccc(N2CCNCC2)c([N+](=O)[O-])c1)C12CC3CC(CC(C3)C1)C2 (stereo not given) | inactive | 
CC(=O)c1cc(CN2CCC(C(=O)Nc3cccc(-c4cscn4)c3)CC2)cs1 | 10 µM (active) | 
COc1ccc(CCN2CC(C(=O)OCC(=O)NCc3ccccc3Cl)CC2=O)cc1OC (stereo not given) | inactive | 
CCOc1ccc(-n2c(O)c(/C=N/Nc3nnc(C)c(=O)[nH]3)c3ccccc3c2=O)cc1 | inactive | 
COC(=O)c1c(NC(=O)CCN2CCOCC2)sc2c1CCCC2 | inactive | 
CCS(=O)(=O)NCCc1ccc(OC)c(OC)c1 | inactive | 
CC(Nc1nc(N2CCCC2)nc2ccccc12)c1ccccc1 (stereo not given) | 10 µM (active) | 
O=C(N/N=C/c1ccc(OC(=O)c2ccccc2Cl)cc1)c1ccc(O)cc1 | inactive | 
CCN(CC)CCNc1nc(-c2ccc(OC(F)F)cc2)c(C)s1 | 17.8 µM (active) | 
CCOc1ccc(CC(=O)NCCS(=O)(=O)N2CCN(c3ccccc3)CC2)cc1 |  | -0.883% [at 8.37 µM]
O=c1ccn([C@@H]2O[C@H](CNS(=O)(=O)c3cc4ccccc4s3)[C@@H](O)[C@H]2O)c(=O)[nH]1 | inactive | 
CCCN(C(=O)CSc1nnc(N)s1)c1c(N)n(Cc2ccccc2)c(=O)[nH]c1=O | inactive | 
NS(=O)(=O)c1ccc(CCNC(=O)CN2C(=O)c3ccccc3S2(=O)=O)cc1 | inactive | 
C=C(C)COc1ccc(-c2nc(N)ncc2-c2ccccc2OC)c(O)c1 | 10 µM (active) | 
COc1cccc(C(O)c2nc3ccccc3n2C)c1 (stereo not given) | inactive | 
COc1ccccc1C(c1nnnn1C(C)(C)C)N1CCN(Cc2ccccc2)CC1 (stereo not given) | inactive | 

Structure (SMILES) | Potency | activity change, negative = inhibition
O=C1CC(C(=O)O)NC(=S)N1 (stereo not given) | inactive | 
CCCCn1c(SCC(=O)N2CCC(C(=O)OCC)CC2)nc2cc(S(N)(=O)=O)ccc21 | inactive | 
C=CC[C@@H](CC(=O)NCCO)C(=O)N[C@H](C)COC(=O)[C@@H](CC=C)CC(=O)OC(C)(C)C | inactive | 
CCCn1c(C)cc(/C=C(\C#N)C(=O)OCC(=O)N(C)c2c(N)n(Cc3ccccc3)c(=O)[nH]c2=O)c1C | inactive | 
CCc1ccc(C(=O)N2CCN(S(=O)(=O)c3sc(C(=O)O)c(C)c3C(=O)O)CC2)cc1 | inactive | 
Cc1cc(OCCCCOc2ccc(C#N)cc2)ccc1[N+](=O)[O-] | 8.91 µM (active) | 
CC(C)(C)C(=O)Nc1ccc(C(=O)N/N=C/c2ccccc2OC(=O)c2ccc(Cl)cc2Cl)cc1 | 10 µM (active) | 
Cc1cccc(OCCC(=O)OCc2csc(CC(=O)Nc3ccccc3C)n2)c1 | inactive | 
CCCC[C@@H]1CN=C(N)N1CCc1cccc(F)c1 | inactive | 
COc1cc(C(=O)N2CCN(S(=O)(=O)c3ccc(C(C)C)cc3)CC2)ccc1OCC(=O)N1CCOCC1 | inactive | 
COc1cc(OC)c(NC(=O)c2ccc(Br)o2)cc1Cl | 11.2 µM (active) | 
O=C(NCCc1ccccc1)c1c[nH]c2ccc(F)cc2c1=O | inactive | 
Cc1ccc(S(=O)(=O)N2CCN(C)CC2)cc1 | inactive | 
Cc1ccc(COC(=O)CN2C(=O)NC3(CCCC3)C2=O)cc1 | inactive | 
COC(=O)C1CC2=C(CC(C)(C)CC2=O)N(c2ccccc2)C1=O (stereo not given) | inactive | 
COc1ccc(C2=NS(=O)(=O)N(C)C(C(=O)NC(C)c3ccccc3)=C2)cc1 (stereo not given) | inactive | 
CN(CCc1ccccc1)C(=O)c1cccc(NC(=O)Cc2cccc(NC(=O)C3CCCN(C(=O)CCc4ccccc4)C3)c2)c1 (stereo not given) | 0.794 µM (active) | 
CCc1cc2c(NC(Cc3ccccc3)C(=O)O)ncnc2s1 (stereo not given) | inactive | 
CCOc1ccc(NC(=O)CSc2nncn2C)cc1 | inactive | 
CC(=O)Nc1ccc(NC(=O)C2CCCN(S(=O)(=O)c3ccc(Cl)cc3)C2)cc1 (stereo not given) | inactive | 
COc1ccccc1NC(=O)N(O)C1(C#N)CCCCC1 | inactive | 
O=C(Cc1ccc(NC(=O)C2CCCN(C(=O)C3CCCCC3)C2)cc1)Nc1cccc(C(=O)N2CCCCC2)c1 (stereo not given) |  | -22.8% [at 8.37 µM]
Cc1ccc(Nc2c(O)nc[nH]c2=O)cc1C | inactive | 
O=C(c1ccc2c(c1)C(=O)N(Cc1ccncc1)C2=O)N1CCN(S(=O)(=O)c2ccc(OC(F)(F)F)cc2)CC1 | inactive | 
Fc1ccc(/C=N/Nc2nc(-c3cccnc3)nc3ccccc23)cc1 | inactive | 
COc1ccc(C(=O)NCC2CCCN2S(=O)(=O)c2cccs2)cc1OC (stereo not given) | inactive | 
O=C(COc1ccc(F)cc1Br)NCC1COc2ccccc2O1 (stereo not given) | inactive | 

Structure (SMILES) | Potency | activity change, negative = inhibition
Cc1cccc2nc(CSc3nc4[nH]ncc4c(=O)n3-c3cccc(Cl)c3)cc(=O)n12 |  | -0.622% [at 0.335 µM]
COC(=O)C1=C(c2cc3ccccc3s2)C[C@@H]2CC[C@H]1N2C(=O)NC(C)C | inactive | 
COc1ccc(NC(=O)c2cnc(NS(=O)(=O)c3ccccc3)nc2)cc1 | inactive | 
CCOc1ccc(CC(=O)Nc2ccc(S(=O)(=O)Nc3cc(C)on3)cc2)cc1OCC | inactive | 
CC(Cc1ccccc1)NCCC(c1ccccc1)c1ccccc1 (stereo not given) | 10 µM (active) | 
CCN(CC(=O)Nc1c(F)cccc1F)C(=O)Cc1cccs1 | inactive | 
CCOc1ccc(NC(=O)NNC(=O)c2ccc(Cl)cc2Cl)cc1 | inactive | 
COc1ccccc1-n1c(SCC(=O)O)nc2sc3c(c2c1=O)CCC3 | inactive | 
CN(C)CCOCCOc1ccc(Cl)c2ccccc12 | 10 µM (active) | 
O=c1c(Cl)c(NC2CC2)cnn1-c1ccccc1 | inactive | 
Clc1ccc(N/N=C/c2cccs2)nn1 | inactive | 
O=C(CN1CCOCC1)Nc1ccccc1 | inactive | 
CCc1cc2c(N3CCN(c4nnc(CC)s4)CC3)ncnc2s1 | 7.08 µM (active) | 
Cc1ccc(S(=O)(=O)N2CCOCC2)cc1C(=O)Nc1ccccc1N1CCCC1 | inactive | 
Cc1ccc2nc(/C(C#N)=C\c3ccc(OC(=O)c4cccs4)cc3)[nH]c2c1 | 1.78 µM (active) | 
CC(=O)N(Cc1cc(=O)[nH]c2ccccc12)c1ccc(C)cc1C | inactive | 
COc1ccc2oc(C(=O)N(CC(C)C)C3CCS(=O)(=O)C3)c(C)c2c1 (stereo not given) | inactive | 
Cc1ccc(C(=O)NNC(=O)OC(C)(C)C)c(Cl)c1 | inactive | 
O=C(NCc1ccccc1)c1ccc(S(=O)(=O)Nc2cccc(C(F)(F)F)c2)cc1 | inactive | 
CCOC(=O)C1=C(c2ccccc2)NC(=O)NC1c1cc(OCC)c(O)c([N+](=O)[O-])c1 (stereo not given) | inactive | 
CCCOC(=O)c1[nH]c2c(c1C)C(=O)CC(c1cc(OC)c(OC)c(OC)c1)C2 (stereo not given) | 4.47 µM (active) | 
Cc1nnc(N/N=C/c2cccs2)[nH]c1=O | inactive | 
Cc1ccc(NC(=O)CN2CCc3ccccc3C2)cc1 | inactive | 
CCOC(=O)CCCN1CC(O)=C(c2nc3ccccc3s2)C1=N | inactive | 
